From PubChem BioAssay (NCI) come the findings set out here.

Compounds without any hit were thinned out: in the full panel of roughly 83,000, 20% have a hit.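 The test compound was applied at a single concentration to cells in 96-well plates for 48 hours, and percent growth was recorded.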 Values without a mark were called inactive. The source made the active and inactive calls. Rule for the calls: active = growth percent below 10; inactive = the rest.

In this assay the test system is CCRF-CEM leukemia. The experiment in a line: NCI-60 one-dose screen, 48 h (100 = growth as untreated, 0 = no growth, -100 = all killed). The following applies: 10 µM unless noted.
For `Cc1cc(Br)ccc1-n1cc(C#N)c(N)c1C(=O)c1ccc(Br)cc1`, the growth was 96.6%.
The figure for `CN1CCN(Cc2ccc(NC(=O)c3cncc(C#Cc4cnc(N)nc4)c3)cc2C(F)(F)F)CC1` is 30.9%; for `CCOC(=O)c1c(NC(=O)c2ccc(C(F)(F)F)cc2)sc2c3c(ccc12)OCN(C)C3` it is 2.17% (active).
The figure for `O=C1CSC(c2cn(-c3ccccc3)nc2-c2ccc(Cl)cc2)N1c1ccccc1` (stereo not drawn) is 103%; for `COc1ccc(-c2c3c(cn2Cc2cccc(OC)c2)-c2oncc2CCC3)cc1` it is 96.8%.
The value for `C#C[C@]1(O)CC[C@H]2[C@@H]3CC=C4c5sc(Nc6ccc(C)cn6)nc5CC[C@]4(C)[C@H]3CC[C@@]21C` was 10.6%; that for `CCCCCCOC(=O)c1cc(-c2ccc(F)cc2)nc2ccccc12` was 95.8%.
Turning to `CN1CCN(c2ccc(Nc3nc(NCCNS(=O)(=O)c4ccccc4)c4sccc4n3)cc2)CC1`, the growth is 105%.
The value for `CN1CCN(Cc2ccc(NC(=O)c3cncc(C#Cc4cnc5ccc(O[C@@H]6CCOC6)nn45)c3)cc2C(F)(F)F)CC1` was -15.8% (active).
The figure for `CC(C)(C)Nc1nc2c(OCCc3ccccc3)cccn2c1-c1ccc([N+](=O)[O-])cc1` is 53.7%; for `N#Cc1c(-c2cccs2)cc(-c2cnccn2)nc1SCC(=O)N/N=C/c1ccc(Cl)cc1` it is 87.6%; for `CN(C)CCCOc1ccc(C(=C(c2ccccc2)C2CCCC2)c2ccc(OCCCN(C)C)cc2)cc1` it is -35.2% (active).
The value for `N#Cc1nc(-c2ccc(Cl)cc2)oc1N1CCC(S(=O)(=O)N2CCOCC2)CC1` was 108%.
